Measured values published in paper PMC5700166.

biological target: GST-Hu-p50 (Homo sapiens, UniProt P19838 7-356); assay: protein-binding microarray (PBM); PBM: ~300 nM protein, 6 mM HEPES pH 7.8, 80 mM KCl, 0.5 mM EDTA, 0.5 mM EGTA, 6% glycerol, 35 ng/ul poly-dIdC, 1% milk, 1 h, room temperature; Ap Aiptasia and Nv Nematostella (sea anemones) / Co Capsaspora / Aq Amphimedon (sponge) / Dm Drosophila / Hu human; RHD is the Rel homology domain; high values mean tight binding; settings: dsDNA, one strand shown
Sequence (P19838 7-356): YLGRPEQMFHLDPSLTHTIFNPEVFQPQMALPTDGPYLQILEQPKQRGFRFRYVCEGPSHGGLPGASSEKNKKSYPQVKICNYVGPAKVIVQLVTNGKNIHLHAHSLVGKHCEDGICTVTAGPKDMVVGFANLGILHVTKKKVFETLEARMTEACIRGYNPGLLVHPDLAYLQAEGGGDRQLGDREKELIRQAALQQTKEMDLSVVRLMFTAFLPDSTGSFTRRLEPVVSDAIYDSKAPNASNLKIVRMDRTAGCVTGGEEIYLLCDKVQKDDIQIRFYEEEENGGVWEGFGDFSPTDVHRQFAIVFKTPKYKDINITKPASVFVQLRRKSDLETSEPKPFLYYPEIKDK

For “CCGATTAACATCACCCACCGATTTGATGTTAATCGGGTCTTGATTCGCTTGACGCTGCTG”, which binding signal is on record?
The binding signal was 1.08 z-score.

Which binding signal does the source give for “CCGATTAACATCAAATATTTCCCTGATGTTAATCGGGTCTTGATTCGCTTGACGCTGCTG” here?
Its binding signal is 4.62 z-score.

With “CCGATTAACATCAATAAATTTCCTGATGTTAATCGGGTCTTGATTCGCTTGACGCTGCTG” as the sequence, how does the binding signal read?
Its binding signal is 1.15 z-score.

For “CCGATTAACATCAGGGGTTACACTGATGTTAATCGGGTCTTGATTCGCTTGACGCTGCTG”, which binding signal is on record?
The binding signal was 1.37 z-score.

“CCGATTAACATCAGGGAGAGCCCTGATGTTAATCGGGTCTTGATTCGCTTGACGCTGCTG” was tested. Which binding signal did it give?
The binding signal was 2.37 z-score.

“CCGATTAACATCAACATTTTCCCTGATGTTAATCGGGTCTTGATTCGCTTGACGCTGCTG” was tested. Which binding signal did it give?
The binding signal was 4.21 z-score.

With “CCGATTAACATCAACGGGTCCCTTGATGTTAATCGGGTCTTGATTCGCTTGACGCTGCTG” as the sequence, how does the binding signal read?
The binding signal was 1.31 z-score.

For “CCGATTAACATCAAAAATTCCATTGATGTTAATCGGGTCTTGATTCGCTTGACGCTGCTG”, which binding signal is on record?
The binding signal was 1.07 z-score.

How did the binding signal turn out when “CCGATTAACATCACAGATTTCCCTGATGTTAATCGGGTCTTGATTCGCTTGACGCTGCTG” was run?
Its binding signal is 4.4 z-score.

“CCGATTAACATCAAAATTCCCTCTGATGTTAATCGGGTCTTGATTCGCTTGACGCTGCTG” was tested. Which binding signal did it give?
Its binding signal is 5.19 z-score.

With “CCGATTAACATCACCGGATTTCCTGATGTTAATCGGGTCTTGATTCGCTTGACGCTGCTG” as the sequence, how does the binding signal read?
Its binding signal is 2.28 z-score.

For “CCGATTAACATCAAGGGCTTCCCTGATGTTAATCGGGTCTTGATTCGCTTGACGCTGCTG”, which binding signal is on record?
Its binding signal is 1.06 z-score.

“CCGATTAACATCAGGAAATTTCATGATGTTAATCGGGTCTTGATTCGCTTGACGCTGCTG” was tested. Which binding signal did it give?
Its binding signal is 1.06 z-score.

With “CCGATTAACATCAGGTAATTACCTGATGTTAATCGGGTCTTGATTCGCTTGACGCTGCTG” as the sequence, how does the binding signal read?
The binding signal was 3.47 z-score.

For “CCGATTAACATCAATAAATTCCCTGATGTTAATCGGGTCTTGATTCGCTTGACGCTGCTG”, which binding signal is on record?
The binding signal was 5.11 z-score.

How did the binding signal turn out when “CCGATTAACATCAAAAAACTACCTGATGTTAATCGGGTCTTGATTCGCTTGACGCTGCTG” was run?
The binding signal was 4.32 z-score.

“CCGATTAACATCAGGGGCCGTAATGATGTTAATCGGGTCTTGATTCGCTTGACGCTGCTG” was tested. Which binding signal did it give?
Its binding signal is 1.41 z-score.

For “CCGATTAACATCAGGGGTAACACTGATGTTAATCGGGTCTTGATTCGCTTGACGCTGCTG”, which binding signal is on record?
Its binding signal is 1.68 z-score.

Which binding signal does the source give for “CCGATTAACATCACTCTTTCCCCTGATGTTAATCGGGTCTTGATTCGCTTGACGCTGCTG” here?
Its binding signal is 4.08 z-score.

“CCGATTAACATCAGGACAATCCCTGATGTTAATCGGGTCTTGATTCGCTTGACGCTGCTG” was tested. Which binding signal did it give?
Its binding signal is 1.84 z-score.

For “CCGATTAACATCAGCATTTTCCCTGATGTTAATCGGGTCTTGATTCGCTTGACGCTGCTG”, which binding signal is on record?
Its binding signal is 3.25 z-score.

For “CCGATTAACATCACAGGAATTTCTGATGTTAATCGGGTCTTGATTCGCTTGACGCTGCTG”, which binding signal is on record?
The binding signal was 1.08 z-score.

With “CCGATTAACATCACATCTTCCCCTGATGTTAATCGGGTCTTGATTCGCTTGACGCTGCTG” as the sequence, how does the binding signal read?
Its binding signal is 4.51 z-score.

With “CCGATTAACATCAATGGAATTCCTGATGTTAATCGGGTCTTGATTCGCTTGACGCTGCTG” as the sequence, how does the binding signal read?
The binding signal was 1.48 z-score.

With “CCGATTAACATCAATAAAATTCCTGATGTTAATCGGGTCTTGATTCGCTTGACGCTGCTG” as the sequence, how does the binding signal read?
The binding signal was 1.02 z-score.

With “CCGATTAACATCACGGGATTTTCTGATGTTAATCGGGTCTTGATTCGCTTGACGCTGCTG” as the sequence, how does the binding signal read?
The binding signal was 4 z-score.

With “CCGATTAACATCAGGAAAGTTCCTGATGTTAATCGGGTCTTGATTCGCTTGACGCTGCTG” as the sequence, how does the binding signal read?
Its binding signal is 1.06 z-score.

Which binding signal does the source give for “CCGATTAACATCAAACTTTTCCCTGATGTTAATCGGGTCTTGATTCGCTTGACGCTGCTG” here?
The binding signal was 3.53 z-score.

“CCGATTAACATCACCGGAAATCCTGATGTTAATCGGGTCTTGATTCGCTTGACGCTGCTG” was tested. Which binding signal did it give?
The binding signal was 1.78 z-score.

With “CCGATTAACATCAAGAAATTCCTTGATGTTAATCGGGTCTTGATTCGCTTGACGCTGCTG” as the sequence, how does the binding signal read?
The binding signal was 1.18 z-score.

How did the binding signal turn out when “CCGATTAACATCACCATTTTCCCTGATGTTAATCGGGTCTTGATTCGCTTGACGCTGCTG” was run?
Its binding signal is 3.64 z-score.

“CCGATTAACATCAATGGGATTCCTGATGTTAATCGGGTCTTGATTCGCTTGACGCTGCTG” was tested. Which binding signal did it give?
Its binding signal is 1.23 z-score.

How did the binding signal turn out when “CCGATTAACATCACGGAATTTTCTGATGTTAATCGGGTCTTGATTCGCTTGACGCTGCTG” was run?
Its binding signal is 1.13 z-score.

How did the binding signal turn out when “CCGATTAACATCAGGGCAAAAAATGATGTTAATCGGGTCTTGATTCGCTTGACGCTGCTG” was run?
The binding signal was 1.45 z-score.

With “CCGATTAACATCACAATTTTCCCTGATGTTAATCGGGTCTTGATTCGCTTGACGCTGCTG” as the sequence, how does the binding signal read?
The binding signal was 4.58 z-score.

How did the binding signal turn out when “CCGATTAACATCACACCCCAACATGATGTTAATCGGGTCTTGATTCGCTTGACGCTGCTG” was run?
The binding signal was 1.05 z-score.

With “CCGATTAACATCAGGCAACCCCATGATGTTAATCGGGTCTTGATTCGCTTGACGCTGCTG” as the sequence, how does the binding signal read?
The binding signal was 1.09 z-score.

“CCGATTAACATCACCAAATTTCCTGATGTTAATCGGGTCTTGATTCGCTTGACGCTGCTG” was tested. Which binding signal did it give?
Its binding signal is 1.31 z-score.

For “CCGATTAACATCAGGGGAAAGCATGATGTTAATCGGGTCTTGATTCGCTTGACGCTGCTG”, which binding signal is on record?
Its binding signal is 4.81 z-score.
